Reference: PubChem BioAssay (NCI)
The panel holds about 83,000 compounds, 20% with a hit somewhere; the sample as a whole holds those more often.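 How to read the values: 0–100, growth inhibition (40 = 60% inhibited); 0, no net growth; -100 to 0, cell death (-40 = 40% of starting cells died; -100 = all dead).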 A number with no mark means an inactive call. Calls of active or inactive are those of the source.

What follows are compounds tested on HCC-2998 colon (assay: NCI-60 one-dose screen, 48 h (100 = growth as untreated, 0 = no growth, -100 = all killed)). Settings: 10 µM unless noted.
Procedure: Growth inhibition of the HCC-2998 human tumor cell line is measured as a screen for anti-cancer activity. Cells are grown in 96 well plates and exposed to the test compound for 48 hours. Compounds are tested at a single concentration, which is 10^-5 M for most compounds. The reported endpoint is percent growth (GI% or GIPRCNT), where numbers from 0 - 100% represent growth inhibition, and numbers from -100% - 0 represent cell death. For example, a value of 40 represents 60% growth inhibition. A value of 0 means no net growth occurred over the course of the experiment. A value of -40 indicates 40% of cells at the beginning of the experiment died by the end of the experiment. A value of -100 means all cells are dead at the end of the experiment.
NCI-60 Human Tumor Cell Lines Screen was performed using the standard one-dose NCI protocol, which is described in more detail at https://dtp.cancer.gov/discovery_development/nci-60/default.htm.
Compounds with GIPRCNT values below 10 were considered active. Activity score was based on GIPRCNT using the following formula: […]
Score is 0 for GIPRCNT values of 100 or above, 50 for GIPRCNT values of 0, and 100 for GIPRCNT values of -100.

**Q.** COC(=O)[C@@H]1[C@H](O)[C@H](C)[C@H](O)[C@H](C)/C=C\C=C(C)C(=O)Nc2c(C)c(OC(C)=O)c3c(c2O)C(=O)C(C)=C2OCOC(=C23)C(C)=C[C@@](C)(O)[C@H](O)[C@@H](C)[C@H]1OC(C)=O was tested. Which growth did it give?
**A.** Its growth is 118%.

**Q.** O=C(O)/C(Br)=C/c1c[nH]c2ccc(Br)cc12 was tested. Which growth did it give?
**A.** The growth was 94.2%.

**Q.** How did the growth turn out when CCCCCCCCC/C(=N\NC(=O)c1ccncc1)c1ccc(O)c(O)c1O was run?
**A.** The growth was 33.3%.

**Q.** How did the growth turn out when COc1ccc2cnc(N)c(C#Cc3cc(C(=O)Nc4ccc(CN5CCN(C)CC5)c(C(F)(F)F)c4)cnc3C)c2c1 was run?
**A.** The growth was 86.1%.

**Q.** How did the growth turn out when Cn1cnc2nc[nH]c2c1=S was run?
**A.** The growth was 102%.

**Q.** For O=C1NCCN1/N=C/c1c(Cl)nc2n1CCS2, which growth is on record?
**A.** Its growth is 111%.

**Q.** For CCCCCc1ccnc(CC(=O)c2ccc(OC)cc2)c1, which growth is on record?
**A.** Its growth is 101%.

**Q.** With Cc1nnc(-c2cc3c(ccc4ccccc43)oc2=O)c2cn(-c3ccc(Cl)cc3)nc12 as the compound, how does the growth read?
**A.** The growth was 97.3%.

**Q.** CCCCN(CCCC)CCCNc1c2c(nc3ccc(Cl)cc13)CCCC2 was tested. Which growth did it give?
**A.** Its growth is 82.8%.

**Q.** How did the growth turn out when CCCCCCCCCCCCCCCCNC(=S)N/N=C/c1ccc(OC)cc1 was run?
**A.** The growth was 113%.

**Q.** With CC(=O)Nc1nc(C)c(C(=O)NN)s1 as the compound, how does the growth read?
**A.** Its growth is 84.2%.

**Q.** For CC(=O)N1CCN(CCNC(=O)n2cc(-c3ccncc3)c(-c3cc(O)cc(Cl)c3)n2)CC1, which growth is on record?
**A.** Its growth is 122%.

**Q.** For CCOC(=O)C1C(=O)C(=O)N(C(C)C)C1C(=O)OCC (stereo not given), which growth is on record?
**A.** Its growth is 104%.

**Q.** Which growth does the source give for O=C(NC1CCN(Cc2ccccc2)CC1)c1cc(-c2cccnc2)nc2ccc(Cl)cc12 here?
**A.** The growth was 64.9%.

**Q.** With CCCCCC(=C/c1ccccc1)/C=N/N=C(N)N as the compound, how does the growth read?
**A.** Its growth is -79% (active).

**Q.** For CCOC(=O)c1cc(-c2ccc(OC)cc2)[nH]c1NNC(=O)CCOC, which growth is on record?
**A.** The growth was 122%.

**Q.** For Nc1nc2c(c3cnccc13)C(c1cccc(Br)c1)Cc1cnccc1-2 (stereo not given), which growth is on record?
**A.** The growth was 34.8%.

**Q.** For N#Cc1ccc(OCc2nc(N)nc(N)c2-c2ccc(Cl)c(Cl)c2)cc1, which growth is on record?
**A.** The growth was 40.4%.

**Q.** For CCCCCCCCCCN1CC2CCCCC2C1 (stereo not given), which growth is on record?
**A.** Its growth is 82.9%.

**Q.** Which growth does the source give for CCCCCCCCCCCCCCCCCC1=NCCN1CS(=O)(=O)O here?
**A.** Its growth is 101%.

**Q.** With CCOC(=O)c1sc(NS(=O)(=O)c2ccccc2)nc1C as the compound, how does the growth read?
**A.** Its growth is 27.5%.

**Q.** How did the growth turn out when CCCCCCCCCCCCCCCCCC(=O)Nc1ccc(O)cc1 was run?
**A.** Its growth is 120%.

**Q.** Which growth does the source give for CC(C)OCC1CO1 (stereo not given) here?
**A.** Its growth is 120%.

**Q.** With CCCCCCCCCCCCc1ccc([N+](CC)(CC)CC)cc1 as the compound, how does the growth read?
**A.** Its growth is 36.7%.

**Q.** How did the growth turn out when N#Cc1ccc(NC2c3ccccc3CC2O)cc1 (stereo not given) was run?
**A.** Its growth is 105%.

**Q.** For CCOC(=O)c1c(C)oc2ncnc(Nc3ccc(NC(=O)Nc4ccc(CC)cc4)cc3)c12, which growth is on record?
**A.** The growth was 114%.

**Q.** How did the growth turn out when NC(=O)c1c(Nc2ccccc2)nn2cc(-c3nc4ccccc4s3)c(N)nc12 was run?
**A.** The growth was 97.3%.

**Q.** How did the growth turn out when Cc1nn(-c2ccccc2)c(N)c1N=C1NC(=O)/C(=C/c2ccc(Cl)cc2)S1 was run?
**A.** The growth was 121%.

**Q.** How did the growth turn out when Cc1ccc(C(=O)NN)cc1 was run?
**A.** Its growth is 99.5%.

**Q.** For COc1ccc2nc3cc(Cl)ccc3c(NCCCNC(C)=O)c2c1, which growth is on record?
**A.** Its growth is 50.3%.

**Q.** For O=C(OCC1CC2(Cl)C(Cl)=C(Cl)C1(Cl)C2(Cl)Cl)C1C(C(=O)OCC2CC3(Cl)C(Cl)=C(Cl)C2(Cl)C3(Cl)Cl)C2(Cl)C(Cl)=C(Cl)C1(Cl)C2(Cl)Cl (stereo not given), which growth is on record?
**A.** Its growth is 102%.

**Q.** With C=CCNCCC#N as the compound, how does the growth read?
**A.** Its growth is 116%.

**Q.** With CC(=O)Nc1nc(C)c(C(=O)NNS(=O)(=O)c2ccccc2)s1 as the compound, how does the growth read?
**A.** The growth was 105%.

**Q.** For NC(CSC(c1ccccc1)(c1ccccc1)c1ccccc1)C(=O)NCC(=O)O (stereo not given), which growth is on record?
**A.** Its growth is 28%.

**Q.** For COC1NC(Cl)=C(C#N)C(C#N)(C#N)C1(C)C (stereo not given), which growth is on record?
**A.** Its growth is 113%.

**Q.** With COC(=O)[C@H](Cc1cn(C)cn1)NC(=O)[C@@H](NC(=O)Nc1cc(C(F)(F)F)cc(C(F)(F)F)c1)C(C)(C)C as the compound, how does the growth read?
**A.** Its growth is -94.2% [100 µM] (active).

**Q.** CCOC(=O)c1csc(-c2ccc(COC(=O)c3ccccc3)o2)n1 was tested. Which growth did it give?
**A.** Its growth is 105%.

**Q.** With CCCCCCCCC(=O)Nc1ccc(O)cc1 as the compound, how does the growth read?
**A.** The growth was 83.7%.

**Q.** Which growth does the source give for COc1ccc(/C=C/C(=O)/C=C/c2cc3ccccc3[nH]c2=O)cc1 here?
**A.** Its growth is 96.7%.

**Q.** How did the growth turn out when CCCCCCC(C(=O)OCC)(C(=O)OCC)C1CCCCCC1 was run?
**A.** Its growth is 100%.
